Results published in PubChem BioAssay AID463212 (Sanford-Burnham Center for Chemical Genomics, 2010).
About 4,400 (1.3%) of roughly 330,000 compounds were called active. Shown is part of a subset that was picked to be rich in actives. Unmarked numbers belong to inactive results.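 The calls were made as follows: active = growth inhibition of the mutant yeast at or above 50%; inactive = the rest.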

test: growth inhibition of tim23-1 ts yeast – luminescence, uHTS, primary screen (AID 463212);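 also: temperature-sensitive mutant grown at 25 °C; plate controls were DMSO-treated mutant yeast for no effect and medium wells lacking yeast for full effect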; conditions: S. cerevisiae tim23-1 growth, BacTiter-Glo luminescence, 24 h; at 20 µM; active compounds read high

SMILES	inhibition
Cc1ccc(-n2c(SCC(=O)N/N=C/C=C/c3ccccc3[N+](=O)[O-])nc3ccccc3c2=O)cc1	12.1%
COc1ccc2c(c1)C(=C(C#N)C#N)C(=O)N2CCc1ccccc1	70.8% (active)
C/C(N)=C(/C#N)C(=O)COC(=O)c1cc(-c2ccc(C)cc2)nc2ccccc12	3.42%
Cc1ccc(C(=O)NC23CC4CC(CC(C4)C2)C3)c(Cl)c1	20.2%
CCOc1ccccc1NC(=O)Cn1nnc(C(=O)NCc2cccs2)c1N	0.467%
Nc1nc(SCC(=O)Nc2ccc(Cl)cc2C(F)(F)F)n[nH]1	3.1%
COc1cccc(CNC(C)C(=O)Nc2ccc(S(=O)(=O)N3CCCC3)cc2)c1 (centres undefined)	19.6%
Cc1ccc(S(=O)(=O)N2CCC(C(=O)OCC(=O)N3CC(=O)Nc4ccccc43)CC2)cc1	14.9%
CC(C)(COC(=O)Nc1ccccc1)COC(=O)Nc1ccccc1	29.8%
Nc1cc(OC(=O)c2ccccc2Br)nn1S(=O)(=O)c1ccccc1	37.3%
COc1ccc2c(c1)C(NS(=O)(=O)OCC(Cl)(Cl)Cl)CCC2 (centres undefined)	55.4% (active)
CC(Oc1cccc(NC(=O)c2cccs2)c1)C(=O)c1ccccc1 (centres undefined)	34.3%
CCc1cc(=O)oc2c(C)c(OCC(=O)N3CC[C@@]4(O)CCCC[C@H]4C3)ccc12	2.55%
Oc1ccccc1-c1cc(-c2ccc(Cl)cc2)n[nH]1	56.4% (active)
CN(C)c1ccc(N/C=C/C(=O)C(F)(F)F)cc1	6.08%
Cc1ccc(-n2cnc3ncnc(-c4ccccc4)c32)cc1	15.5%
CC(=O)Nc1ccc(S(=O)(=O)N2CCN(C(=O)c3ccccc3F)CC2)cc1	3.67%
COc1ccc(C(=O)Nc2cc(C)c(NC(=O)c3ccccc3OC)cn2)cc1	28.7%
CN(C)Cc1ccccc1C1(O)c2ccccc2CSc2ccccc21 (centres undefined)	34.6%
Cc1c(C(=O)N2CCCc3ccccc32)oc2ccccc12	23.8%
COc1ccc(N(CC(=O)Nc2ccc(C)cc2C)S(=O)(=O)c2ccccc2[N+](=O)[O-])c(OC)c1	19.7%
Cn1nc(C(F)(F)F)cc1C(=O)O	-3.37%
CCC(C)(C)n1nnnc1CN1CCN(c2nc3ccc(C)cc3cc2C#N)CC1	40.5%
N#Cc1ccc(N2Cc3ccccc3/C2=N/C(=O)Nc2ccc(Cl)cc2)cc1	28.7%

SMILES	inhibition
COc1ccc(-c2sc3ccccc3c2-c2ccc(OCCN3CCOCC3)cc2)cc1	28%
Cn1cccc1C(=O)OCC(=O)c1ccc(Br)s1	15.9%
O=S(=O)(c1ccc(SCc2ccc(Br)cc2)nc1)N1CCOCC1	6.55%
CCn1c2ccccc2c2cc(NC(=S)N3CCOCC3)ccc21	51.8% (active)
CCOc1cc(/C=N/Nc2cc(C)nc3ccc(C)cc23)ccc1O	37.3%
O=C(c1ccccn1)c1ncc(C(F)(F)F)cc1Cl	3%
N/C(=N\OC(=O)CCC1CCCCC1)c1ccccn1	30.2%
CCn1c(SCc2cccc(C(=O)O)c2)nnc1-c1ccc(Cl)cc1	10.3%
CCSC1(SCC)N=C(N)C2(C#N)C(c3ccccc3)NC(C)=CC12C#N (centres undefined)	9.77%
Cc1ccc2nc(/C(C#N)=C\c3ccc(OC(=O)c4cccs4)cc3)[nH]c2c1	-4.69%
COC(=O)c1ccc(/C=C2/C(=O)Oc3ccccc32)cc1	34.3%
O=C(NC(=S)Nc1ccccc1N1CCCCC1)c1ccc(F)cc1	32.5%
Cc1ccc(NC(=S)N2CCN(c3ncccn3)CC2)cc1C	19%
CCOc1ccc(CCNC(=O)COC(=O)CCS(=O)(=O)c2ccc(C)cc2)cc1OCC	8.24%
CCn1c(SCC(=O)Nc2cc(C)ccc2C)nnc1-c1cnccn1	5.06%
O=C(Nc1ccc(NC(=O)c2ccc3c(c2)OCO3)cc1)c1cccc(Cl)c1	1.12%
Cc1ccc(-c2cccc([C@H]3[C@@H]4C=CC[C@@H](C)[C@@H]4C(=O)N3Cc3ccccc3)c2)cc1	36.6%
CC(C)c1ccc(NC(=S)NC2CC3C=CC2C3)cc1 (centres undefined)	50.9% (active)
C=C(C)C(=O)O[C@H]1C/C(C)=C\C(=O)/C=C(\C)[C@H](O)[C@@H]2OC(=O)C(=C)[C@@H]21	4.97%
CCNC(=O)NC(=O)C(C)OC(=O)c1cc(S(=O)(=O)N2CCCCCC2)ccc1OC (centres undefined)	19.4%
O=C(Nc1ccc(NC(=O)c2cccs2)cn1)c1ccco1	17.2%
Cc1ccccc1C1=N/C(=C/c2cccnc2)C(=O)O1	51.8% (active)
C/C(CC(=O)Nc1cccc(F)c1)=N\NC(=O)C(=O)NC1CCCCC1	18.3%
CCC(=O)Nc1nc(C)c(C(=O)Nc2cccc(Cl)c2)s1	57.9% (active)

SMILES	inhibition
N/C(Cc1ccc([N+](=O)[O-])cc1)=N\OC(=O)C1CCCCC1	58.8% (active)
O=C(NCC(=O)N(CC1CCCO1)C(C(=O)NC1CCCCC1)c1ccccc1)c1ccco1 (centres undefined)	14.7%
CC1=C(C(N)=O)C(c2ccc3c(c2)OCO3)n2nc(-c3cccc(C)c3)nc2N1 (centres undefined)	18.1%
Cn1nc(C(F)(F)F)c2cc(C(=O)N3CCOCC3)sc21	3.93%
COc1cccc(CNc2ncc(-c3ccccc3)n2C)c1	-8.62%
COc1ccc(NC(=O)NNC(=O)COc2cc(C)c(Cl)c(C)c2)c(OC)c1	-17.4%
CC(C)C[C@H](NC(=O)NCCc1ccc(Cl)cc1)C(=O)O	9.43%
O=C(NNC(=S)NC1CCCCC1)c1ccccc1Cl	5.3%
CN(c1ccccc1)S(=O)(=O)c1cccc(NC(=O)Cc2c(F)cccc2Cl)c1	23.3%
COc1cc(/C=C2/C(=O)ON=C2C)ccc1OCc1cccc(F)c1	52.2% (active)
Cc1ccccc1C(=O)NC(=S)NC1CC1	56.1% (active)
COc1cc(/C=C2/C(=O)ON=C2C)ccc1OCc1ccccc1F	66.9% (active)
FC(F)(F)c1cccc(NC(=S)Nc2cccc(Cl)c2)c1	46.1%
CN1C(=O)/C(=N/OC(=O)c2ccccc2Br)c2ccccc21	56.2% (active)
COc1cc2c(cc1OC)C(/C=C/c1ccco1)=NCC2	-9.38%
O=C(NC(=S)NC1CCCCC1)c1ccc(Cl)cc1	67.3% (active)
Cc1sc2ncnc(Sc3nc4ccccc4s3)c2c1C	14.7%
Cc1cc(C)cc(OCC(=O)Nc2cc(NC(=O)COc3cc(C)cc(C)c3)cc(C(=O)O)c2)c1	1.96%
CC(C)c1cc(C(=O)N/N=C/C(Br)=C/c2ccccc2)n[nH]1	34.3%
NS(=O)(=O)c1ccc(CCNS(=O)(=O)c2cccc3cccnc23)cc1	11.4%
O=C(CC1CCCCC1)NCc1ccccc1	14.8%
CC(=O)N/C(=C/c1ccc(OC(F)F)cc1)C(=O)O	0.72%
O=C(CN1CCOCC1)N/N=C/c1ccc(-c2ccc(Br)cc2)o1	1.87%
O=C(N/N=C1\CCSC1)c1cc(Cl)ccc1O	7.53%

SMILES	inhibition
Cc1cc(N2CCN(C)CC2)nc2ccc(NC(=S)N3CCOCC3)cc12	12.1%
CCCCn1c(=S)[nH]c2ccccc2c1=O	43.6%
CN(Cc1ccccc1)C(=O)COC(=O)c1ccccc1Nc1ccccc1	42%
CC1CCN(C2=NC(=O)/C(=C/c3ccc(O)cc3)S2)CC1	31.9%
C=C1CCC(N(O)c2cc(C)on2)C(=C)CCC2C1CC2(C)C (centres undefined)	55.5% (active)
CC(=O)NC(Cc1ccccc1)C(=O)NC1CCN(c2ncccc2[N+](=O)[O-])CC1 (centres undefined)	10.9%
COc1ccc(Nc2nc(N)nc(CSC(=S)N3CCC(C)CC3)n2)cc1	50%
CC(C)NC(=O)/C(C#N)=C\c1ccc(N(C)C)c(Br)c1	61% (active)
O=C(CN1CCC(NC(=O)C2CC2)CC1)Nc1ccccc1[N+](=O)[O-]	8.81%
CCOc1cc(NC(=O)Nc2ccccc2)c(OCC)cc1NC(=O)CC	7.41%
CCc1nnc(NS(=O)(=O)c2ccc(NC(=O)c3cccc(OC(F)(F)C(F)F)c3)cc2)s1	-1.08%
COC(=O)c1c(NC(=O)C2CC(C)=C(C)CC2C(=O)O)sc2c1CCCCC2 (centres undefined)	27.7%
Cc1cccc(-c2nc(Nc3ccc(O)cc3)c3ccccc3n2)c1	62.7% (active)
CCOc1cc(/C=C2\SC(N3CCCC(C)C3)=NC2=O)ccc1O (centres undefined)	51.4% (active)
CCN1CCc2nc(NC(=O)c3cc(F)c(F)cc3Cl)sc2C1	4.64%
CCOc1cccc(=O)c2c(C)n(CC3CCCO3)c(C)c12 (centres undefined)	-1.14%
CC(C)c1ccc(NC(=O)[C@@H](NC(=O)N2CC(=O)Nc3ccccc32)C(C)C)cc1	10.9%
CC(C(=O)Nc1ccccc1-c1ccccc1)N1CCOCC1 (centres undefined)	7.67%
COCCn1c(C)cc(C(=O)CN2c3cccc4cccc(c34)S2(=O)=O)c1C	5.11%
CCOC(=O)NC(=O)/C(C#N)=C\c1ccccc1	4.67%
Cc1ccc(C2=C/C(=C\c3cccnc3)C(=O)O2)cc1	33.4%
CCc1cccc(NC(=O)CCCN2C(=O)C(c3ccccc3)Oc3cccnc32)c1 (centres undefined)	35.3%
